# Data as given in publication PMC7862700, “An all-to-all approach to the identification of sequence-specific readers for epigenetic DNA modifications on cytosine”.
# Experiments:
# Assay in all cases: DAPPL (digital affinity profiling via proximity ligation, sequencing); 10 mM Tris-HCl pH 7.5, 50 mM NaCl, 1 mM DTT, 4% glycerol, room temperature, 30 min; GST-TFs on glutathione beads, 16-mer random dsDNA library, 0.1% formaldehyde crosslink after washing; high values mean tight binding
# FEV = target: T1, FEV (Homo sapiens, UniProt Q99581 1-238); settings: protein: recombinant; tags: N-terminal GST; dsDNA, one strand shown
# T1 sequence: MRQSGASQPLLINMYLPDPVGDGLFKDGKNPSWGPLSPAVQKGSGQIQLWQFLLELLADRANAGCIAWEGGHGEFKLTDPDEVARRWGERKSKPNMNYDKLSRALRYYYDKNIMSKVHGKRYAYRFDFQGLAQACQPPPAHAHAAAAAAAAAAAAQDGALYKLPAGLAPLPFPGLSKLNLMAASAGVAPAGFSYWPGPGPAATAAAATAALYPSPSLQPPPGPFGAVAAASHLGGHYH
# How it was run: (§1)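 In yeast, human transcription factors were expressed with a GST fusion, then pulled down on glutathione beads and given DNA barcodes. Pooled with a tag-only sample, they were exposed to 200 nmole of a 16-mer random double-stranded DNA library (Tris/NaCl/DTT/glycerol buffer, room temperature, 30 min), washed, crosslinked with 0.1% formaldehyde, proximity-ligated using BsaI/T4 ligase for 1 h at 37 °C, PCR-amplified and read on an Illumina NextSeq500. Each hexamer's frequency of reads for a factor, divided by the matching frequency for the tag-only sample, gives the binding signal.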
# ETV5 = ETV5 (Homo sapiens, UniProt P41161 1-510); settings: protein: recombinant; tags: N-terminal GST; dsDNA, one strand shown
# ETV5, sequence (P41161 whole entry): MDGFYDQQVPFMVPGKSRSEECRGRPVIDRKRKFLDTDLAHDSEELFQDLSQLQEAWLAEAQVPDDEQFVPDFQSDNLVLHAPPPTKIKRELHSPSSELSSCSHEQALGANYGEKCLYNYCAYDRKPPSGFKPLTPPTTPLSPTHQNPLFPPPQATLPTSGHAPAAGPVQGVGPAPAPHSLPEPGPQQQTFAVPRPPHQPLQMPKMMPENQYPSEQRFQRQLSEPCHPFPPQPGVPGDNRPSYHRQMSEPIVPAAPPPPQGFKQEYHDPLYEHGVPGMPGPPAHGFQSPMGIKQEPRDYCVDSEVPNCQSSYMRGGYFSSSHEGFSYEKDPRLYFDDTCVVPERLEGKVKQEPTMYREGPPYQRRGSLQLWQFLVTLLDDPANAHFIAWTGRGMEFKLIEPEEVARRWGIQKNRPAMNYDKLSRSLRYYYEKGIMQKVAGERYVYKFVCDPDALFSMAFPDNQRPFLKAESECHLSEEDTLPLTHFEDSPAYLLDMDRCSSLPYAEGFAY
# How it was run: as §1
# HSF1 = HSF1 (Homo sapiens, UniProt Q00613 1-529); settings: protein: recombinant; tags: N-terminal GST; chain copies: 3; dsDNA, one strand shown
# HSF1, sequence (Q00613 whole entry): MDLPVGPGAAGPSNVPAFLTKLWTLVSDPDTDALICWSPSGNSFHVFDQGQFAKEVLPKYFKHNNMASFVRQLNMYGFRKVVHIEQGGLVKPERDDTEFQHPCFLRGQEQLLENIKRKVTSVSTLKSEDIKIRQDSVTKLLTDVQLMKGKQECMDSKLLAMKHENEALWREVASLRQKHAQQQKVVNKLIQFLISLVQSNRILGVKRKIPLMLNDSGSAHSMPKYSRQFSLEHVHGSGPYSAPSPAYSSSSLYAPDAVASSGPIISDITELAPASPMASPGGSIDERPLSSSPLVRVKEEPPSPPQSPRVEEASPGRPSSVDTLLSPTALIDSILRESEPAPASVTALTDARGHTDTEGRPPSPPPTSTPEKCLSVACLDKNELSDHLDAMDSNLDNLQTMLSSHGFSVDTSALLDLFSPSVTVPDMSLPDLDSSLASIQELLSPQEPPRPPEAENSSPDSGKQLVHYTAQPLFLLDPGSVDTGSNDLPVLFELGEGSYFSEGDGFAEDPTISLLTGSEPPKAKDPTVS
# How it was run: as §1
# SPIC = target: T2, SPIC (Homo sapiens, UniProt Q8N5J4 1-248); settings: protein: recombinant; tags: N-terminal GST; dsDNA, one strand shown
# T2 sequence: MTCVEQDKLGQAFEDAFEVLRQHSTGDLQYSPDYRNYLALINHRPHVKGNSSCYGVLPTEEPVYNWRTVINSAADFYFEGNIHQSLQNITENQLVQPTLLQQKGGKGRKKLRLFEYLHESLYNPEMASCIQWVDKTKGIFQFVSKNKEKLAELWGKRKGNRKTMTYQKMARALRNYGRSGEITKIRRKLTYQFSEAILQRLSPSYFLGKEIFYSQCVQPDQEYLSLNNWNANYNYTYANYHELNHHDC
# How it was run: as §1
# ELF4 = ELF4 (Homo sapiens, UniProt Q99607 1-663); settings: protein: recombinant; tags: N-terminal GST; dsDNA, one strand shown
# ELF4, sequence (Q99607 whole entry): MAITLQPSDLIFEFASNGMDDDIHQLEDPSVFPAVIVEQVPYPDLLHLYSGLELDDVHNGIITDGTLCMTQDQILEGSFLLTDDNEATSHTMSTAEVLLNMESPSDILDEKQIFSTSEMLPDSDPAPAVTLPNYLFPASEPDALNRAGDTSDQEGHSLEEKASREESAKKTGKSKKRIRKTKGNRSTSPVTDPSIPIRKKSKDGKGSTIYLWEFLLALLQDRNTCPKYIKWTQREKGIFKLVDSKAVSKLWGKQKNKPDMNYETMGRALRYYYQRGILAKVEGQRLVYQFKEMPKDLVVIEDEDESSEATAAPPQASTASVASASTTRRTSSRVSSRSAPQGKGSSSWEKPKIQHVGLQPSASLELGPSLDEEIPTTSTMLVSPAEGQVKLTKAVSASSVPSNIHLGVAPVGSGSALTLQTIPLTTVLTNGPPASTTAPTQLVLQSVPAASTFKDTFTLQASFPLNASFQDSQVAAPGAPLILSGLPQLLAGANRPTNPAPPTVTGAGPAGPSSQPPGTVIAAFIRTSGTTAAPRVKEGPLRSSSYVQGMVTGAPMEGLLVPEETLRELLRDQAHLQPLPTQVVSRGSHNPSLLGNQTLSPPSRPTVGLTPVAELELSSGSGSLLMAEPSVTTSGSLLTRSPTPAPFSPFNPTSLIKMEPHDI
# How it was run: as §1
# ELK4 = target: T3, ELK4 (Homo sapiens, UniProt P28324-2 1-405); settings: protein: recombinant; tags: N-terminal GST; dsDNA, one strand shown
# T3 sequence: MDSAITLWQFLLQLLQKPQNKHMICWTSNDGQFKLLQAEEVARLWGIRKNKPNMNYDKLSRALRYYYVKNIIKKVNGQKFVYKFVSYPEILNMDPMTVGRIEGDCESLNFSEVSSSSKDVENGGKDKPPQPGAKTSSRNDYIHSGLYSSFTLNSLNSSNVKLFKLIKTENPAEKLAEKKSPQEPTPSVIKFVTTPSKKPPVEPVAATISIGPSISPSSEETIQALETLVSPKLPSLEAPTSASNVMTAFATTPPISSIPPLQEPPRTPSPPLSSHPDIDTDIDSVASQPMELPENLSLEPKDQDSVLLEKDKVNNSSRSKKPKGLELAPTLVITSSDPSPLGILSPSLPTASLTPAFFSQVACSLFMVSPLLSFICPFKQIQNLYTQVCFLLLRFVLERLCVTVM
# How it was run: as §1
# ETV2 = target: T4, ETV2 (Homo sapiens, UniProt O00321 1-342); settings: protein: recombinant; tags: N-terminal GST; dsDNA, one strand shown
# T4 sequence: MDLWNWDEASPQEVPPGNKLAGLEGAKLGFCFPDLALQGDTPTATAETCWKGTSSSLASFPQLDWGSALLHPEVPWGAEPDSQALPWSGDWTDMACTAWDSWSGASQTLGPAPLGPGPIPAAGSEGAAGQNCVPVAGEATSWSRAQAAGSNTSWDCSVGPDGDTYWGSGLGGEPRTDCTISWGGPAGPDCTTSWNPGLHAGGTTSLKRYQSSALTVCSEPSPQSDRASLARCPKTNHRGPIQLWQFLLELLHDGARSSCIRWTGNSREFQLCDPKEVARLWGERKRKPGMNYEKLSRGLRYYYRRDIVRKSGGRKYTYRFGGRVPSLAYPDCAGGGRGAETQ
# How it was run: as §1
# ELF3 = target: T5, ELF3 (Homo sapiens, UniProt P78545 1-371); settings: protein: recombinant; tags: N-terminal GST; dsDNA, one strand shown
# T5 sequence: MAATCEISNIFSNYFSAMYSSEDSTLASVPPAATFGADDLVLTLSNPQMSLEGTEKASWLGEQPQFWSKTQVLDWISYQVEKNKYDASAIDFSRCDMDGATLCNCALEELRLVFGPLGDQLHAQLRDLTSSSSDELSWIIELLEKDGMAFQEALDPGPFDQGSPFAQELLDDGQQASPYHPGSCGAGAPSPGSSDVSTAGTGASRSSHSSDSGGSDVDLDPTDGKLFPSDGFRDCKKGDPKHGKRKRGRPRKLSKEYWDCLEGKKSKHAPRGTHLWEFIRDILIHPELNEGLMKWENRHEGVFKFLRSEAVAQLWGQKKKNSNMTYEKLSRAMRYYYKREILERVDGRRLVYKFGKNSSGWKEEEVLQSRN
# How it was run: as §1
# CRX = CRX (Homo sapiens, UniProt O43186 1-299); settings: protein: recombinant; tags: N-terminal GST; dsDNA, one strand shown
# CRX, sequence (O43186 whole entry): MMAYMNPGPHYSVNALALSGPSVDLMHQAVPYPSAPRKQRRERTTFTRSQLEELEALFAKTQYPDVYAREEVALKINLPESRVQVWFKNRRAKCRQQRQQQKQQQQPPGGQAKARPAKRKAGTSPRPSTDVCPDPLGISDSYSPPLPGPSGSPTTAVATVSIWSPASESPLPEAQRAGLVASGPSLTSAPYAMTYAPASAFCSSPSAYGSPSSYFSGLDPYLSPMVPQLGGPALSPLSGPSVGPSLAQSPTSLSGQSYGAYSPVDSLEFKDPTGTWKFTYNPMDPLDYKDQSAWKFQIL
# How it was run: as §1
# ETV1 = ETV1 (Homo sapiens, UniProt P50549 1-477); settings: protein: recombinant; tags: N-terminal GST; dsDNA, one strand shown
# ETV1, sequence (P50549 whole entry): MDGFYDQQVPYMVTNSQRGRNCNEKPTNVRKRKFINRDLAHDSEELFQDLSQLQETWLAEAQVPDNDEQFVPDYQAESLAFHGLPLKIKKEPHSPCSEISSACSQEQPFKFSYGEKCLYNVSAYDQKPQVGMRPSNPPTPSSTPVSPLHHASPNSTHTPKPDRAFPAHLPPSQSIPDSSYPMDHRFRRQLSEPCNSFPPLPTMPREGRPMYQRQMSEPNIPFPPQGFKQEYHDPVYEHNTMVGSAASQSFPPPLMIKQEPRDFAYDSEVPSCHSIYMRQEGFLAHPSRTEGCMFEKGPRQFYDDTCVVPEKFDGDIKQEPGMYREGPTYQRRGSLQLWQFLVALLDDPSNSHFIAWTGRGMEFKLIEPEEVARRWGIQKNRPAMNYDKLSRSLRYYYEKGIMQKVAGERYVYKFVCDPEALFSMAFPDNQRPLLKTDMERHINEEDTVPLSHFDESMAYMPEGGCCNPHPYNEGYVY
# How it was run: as §1
# ERF = target: T6, ERF (Homo sapiens, UniProt P50548 1-548); settings: protein: recombinant; tags: N-terminal GST; dsDNA, one strand shown
# T6 sequence: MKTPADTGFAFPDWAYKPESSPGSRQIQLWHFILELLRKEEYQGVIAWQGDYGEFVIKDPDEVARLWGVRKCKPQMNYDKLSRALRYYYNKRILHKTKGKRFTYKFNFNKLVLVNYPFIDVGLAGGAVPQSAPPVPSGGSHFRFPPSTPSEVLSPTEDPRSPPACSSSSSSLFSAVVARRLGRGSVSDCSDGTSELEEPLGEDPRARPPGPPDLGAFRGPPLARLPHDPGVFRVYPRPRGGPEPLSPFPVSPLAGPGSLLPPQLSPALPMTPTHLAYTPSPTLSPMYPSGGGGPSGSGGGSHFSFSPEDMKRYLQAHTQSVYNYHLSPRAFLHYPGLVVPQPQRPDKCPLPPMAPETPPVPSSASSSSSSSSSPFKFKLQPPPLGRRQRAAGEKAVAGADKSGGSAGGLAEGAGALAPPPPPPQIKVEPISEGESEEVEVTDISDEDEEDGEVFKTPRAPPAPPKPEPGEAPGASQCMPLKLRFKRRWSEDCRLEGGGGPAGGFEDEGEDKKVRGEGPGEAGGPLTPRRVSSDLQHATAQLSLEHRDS
# How it was run: as §1
# ETV3L = target: T7, ETV3L (Homo sapiens, UniProt Q6ZN32 1-361); settings: protein: recombinant; tags: N-terminal GST; dsDNA, one strand shown
# T7 sequence: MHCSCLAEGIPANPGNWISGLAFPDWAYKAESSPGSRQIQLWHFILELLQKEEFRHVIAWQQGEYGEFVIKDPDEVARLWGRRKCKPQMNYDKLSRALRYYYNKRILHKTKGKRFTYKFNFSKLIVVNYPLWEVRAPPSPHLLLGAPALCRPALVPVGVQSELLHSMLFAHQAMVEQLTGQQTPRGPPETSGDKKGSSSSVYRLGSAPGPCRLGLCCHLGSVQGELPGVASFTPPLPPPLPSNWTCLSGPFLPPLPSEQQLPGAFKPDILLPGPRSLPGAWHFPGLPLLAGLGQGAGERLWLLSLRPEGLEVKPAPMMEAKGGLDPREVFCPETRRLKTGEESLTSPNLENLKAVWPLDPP
# How it was run: as §1
# ETS2 = target: T8, ETS2 (Homo sapiens, UniProt P15036 1-469); settings: protein: recombinant; tags: N-terminal GST; dsDNA, one strand shown
# T8 sequence: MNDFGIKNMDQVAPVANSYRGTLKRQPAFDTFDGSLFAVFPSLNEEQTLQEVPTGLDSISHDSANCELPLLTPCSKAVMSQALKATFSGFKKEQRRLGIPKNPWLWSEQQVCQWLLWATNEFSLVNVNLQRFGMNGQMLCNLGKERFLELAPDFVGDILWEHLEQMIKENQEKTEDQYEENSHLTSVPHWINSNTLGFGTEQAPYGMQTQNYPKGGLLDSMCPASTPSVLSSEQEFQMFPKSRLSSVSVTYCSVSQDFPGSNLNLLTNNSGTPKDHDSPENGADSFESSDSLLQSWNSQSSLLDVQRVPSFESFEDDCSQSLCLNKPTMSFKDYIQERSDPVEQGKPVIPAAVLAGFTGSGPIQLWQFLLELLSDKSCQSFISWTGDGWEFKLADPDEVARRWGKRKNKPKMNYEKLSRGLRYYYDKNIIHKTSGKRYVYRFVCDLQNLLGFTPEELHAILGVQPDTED
# How it was run: as §1
# SPDEF = target: T9, SPDEF (Homo sapiens, UniProt O95238 1-335); settings: protein: recombinant; tags: N-terminal GST; dsDNA, one strand shown
# T9 sequence: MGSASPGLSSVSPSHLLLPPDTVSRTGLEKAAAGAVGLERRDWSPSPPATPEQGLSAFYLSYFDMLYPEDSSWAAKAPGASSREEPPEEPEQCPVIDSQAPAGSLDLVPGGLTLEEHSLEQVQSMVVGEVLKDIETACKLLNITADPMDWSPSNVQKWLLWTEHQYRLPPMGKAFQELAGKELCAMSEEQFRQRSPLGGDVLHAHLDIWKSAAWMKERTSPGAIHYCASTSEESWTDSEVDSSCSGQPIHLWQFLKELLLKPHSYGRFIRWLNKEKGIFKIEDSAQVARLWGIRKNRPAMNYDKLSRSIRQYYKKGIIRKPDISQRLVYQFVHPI
# How it was run: as §1
# ETV7 = target: T10, ETV7 (Homo sapiens, UniProt Q9Y603 1-341); settings: protein: recombinant; tags: N-terminal GST; dsDNA, one strand shown
# T10 sequence: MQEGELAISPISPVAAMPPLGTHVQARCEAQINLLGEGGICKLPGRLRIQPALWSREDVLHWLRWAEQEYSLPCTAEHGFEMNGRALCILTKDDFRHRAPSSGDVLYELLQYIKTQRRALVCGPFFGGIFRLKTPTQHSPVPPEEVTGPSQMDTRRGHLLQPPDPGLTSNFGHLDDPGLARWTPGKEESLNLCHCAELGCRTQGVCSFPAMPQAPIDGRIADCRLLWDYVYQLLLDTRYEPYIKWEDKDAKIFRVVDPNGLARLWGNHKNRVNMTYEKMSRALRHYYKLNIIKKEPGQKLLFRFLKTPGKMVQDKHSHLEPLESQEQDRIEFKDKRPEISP
# How it was run: as §1
# ELF5 = target: T11, ELF5 (Homo sapiens, UniProt Q9UKW6-2 1-255); settings: protein: recombinant; tags: N-terminal GST; dsDNA, one strand shown
# T11 sequence: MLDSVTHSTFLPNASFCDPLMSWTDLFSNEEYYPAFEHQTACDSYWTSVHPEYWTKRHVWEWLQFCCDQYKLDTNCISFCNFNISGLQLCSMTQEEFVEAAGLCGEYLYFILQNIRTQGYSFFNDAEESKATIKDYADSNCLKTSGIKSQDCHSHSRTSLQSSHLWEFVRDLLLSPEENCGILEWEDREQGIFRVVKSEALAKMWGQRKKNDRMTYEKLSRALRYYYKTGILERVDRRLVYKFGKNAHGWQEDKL
# How it was run: as §1
# ETV3 = target: T12, ETV3 (Homo sapiens, UniProt P41162-2 1-143); settings: protein: recombinant; tags: N-terminal GST; dsDNA, one strand shown
# T12 sequence: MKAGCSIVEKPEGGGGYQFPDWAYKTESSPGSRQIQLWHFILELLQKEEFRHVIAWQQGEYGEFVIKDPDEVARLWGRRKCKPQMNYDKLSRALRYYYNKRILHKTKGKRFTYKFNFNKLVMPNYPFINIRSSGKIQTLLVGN
# How it was run: as §1
# ETV6 = ETV6 (Homo sapiens, UniProt P41212 1-452); settings: protein: recombinant; tags: N-terminal GST; dsDNA, one strand shown
# ETV6, sequence (P41212 whole entry): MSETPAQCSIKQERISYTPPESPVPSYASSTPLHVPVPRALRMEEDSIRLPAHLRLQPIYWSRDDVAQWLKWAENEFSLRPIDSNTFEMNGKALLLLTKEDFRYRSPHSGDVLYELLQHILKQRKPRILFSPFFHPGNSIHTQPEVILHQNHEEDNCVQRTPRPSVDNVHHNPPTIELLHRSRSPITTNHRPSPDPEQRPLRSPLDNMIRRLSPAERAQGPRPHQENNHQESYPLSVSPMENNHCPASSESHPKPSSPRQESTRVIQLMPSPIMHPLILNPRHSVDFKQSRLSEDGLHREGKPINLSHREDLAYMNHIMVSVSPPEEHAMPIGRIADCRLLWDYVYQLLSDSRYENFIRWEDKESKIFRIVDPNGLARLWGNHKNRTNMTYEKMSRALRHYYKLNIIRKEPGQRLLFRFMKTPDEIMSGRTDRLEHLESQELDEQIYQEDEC
# How it was run: as §1
sequence,measurement,setting,value
CGAAGC,binding signal,FEV,"1.23 fold enrichment (6-mer frequency, TF over GST control)"
same,binding signal,ETV5,"1.31 fold enrichment (6-mer frequency, TF over GST control)"
same,binding signal,HSF1,"1.64 fold enrichment (6-mer frequency, TF over GST control)"
same,binding signal,SPIC,"1.46 fold enrichment (6-mer frequency, TF over GST control)"
same,binding signal,ELF4,"1.44 fold enrichment (6-mer frequency, TF over GST control)"
same,binding signal,ELK4,"1.48 fold enrichment (6-mer frequency, TF over GST control)"
same,binding signal,ETV2,"1.3 fold enrichment (6-mer frequency, TF over GST control)"
same,binding signal,ELF3,"1.23 fold enrichment (6-mer frequency, TF over GST control)"
same,binding signal,CRX,"1.19 fold enrichment (6-mer frequency, TF over GST control)"
same,binding signal,ETV1,"1.29 fold enrichment (6-mer frequency, TF over GST control)"
same,binding signal,ERF,"1.38 fold enrichment (6-mer frequency, TF over GST control)"
same,binding signal,ETV3L,"1.2 fold enrichment (6-mer frequency, TF over GST control)"
same,binding signal,ETS2,"1.33 fold enrichment (6-mer frequency, TF over GST control)"
same,binding signal,SPDEF,"1.18 fold enrichment (6-mer frequency, TF over GST control)"
same,binding signal,ETV7,"1.44 fold enrichment (6-mer frequency, TF over GST control)"
same,binding signal,ELF5,"1.19 fold enrichment (6-mer frequency, TF over GST control)"
same,binding signal,ETV3,"1.34 fold enrichment (6-mer frequency, TF over GST control)"
same,binding signal,ETV6,"1.14 fold enrichment (6-mer frequency, TF over GST control)"
